{"source": "PubChem BioAssay AID893", "about": "(National Center for Advancing Translational Sciences (NCATS), 2007)", "note": "Out of some 75,000 compounds screened, about 5,700 (7.6%) were called active. A call without a number means that no potency is given here. About 7% were inconclusive and are not listed. This excerpt belongs to a sample that is enriched for actives. Unmarked numbers belong to inactive results. The call rests on the fitted dose curve; in most records, active means well fitted inhibition curve with a large enough effect; inconclusive means small, poorly fitted or top-dose-only effect; inactive means no such curve, though single readings can be large or run the other way. Potency means the concentration at half of the fitted maximal effect.", "data": [{"biological_target": "3-hydroxyacyl-CoA dehydrogenase type-2 (Homo sapiens) (UniProt Q99714)", "assay": "qHTS Assay for Inhibitors of HSD17B4, hydroxysteroid (17-beta) dehydrogenase 4; further: nearly all actives have a fitted effect of over 70% in size", "details": "recombinant HSD17B10, NADH fluorescence kinetic; series mostly up to 57.1 µM", "from_the_text": "Assay Overview: NIH Molecular Libraries Screening Centers Network [MLSCN] NIH Chemical Genomics Center [NCGC] Structural Genomics Consortium [SGC] Grant number: None HADH2: Hydroxyacyl-Coenzyme A dehydrogenase, type II, was supplied by researchers at the Structural Genomics Consortium, Oxford University lab (PI Udo Oppermann). The mitochondrial enzyme 17-hydroxysteroid dehydrogenase type 10 (HSD17-10) previously classified as type II hydroxyacyl-CoA dehydrogenase (HADH2) catalyzes the NAD+ dependent oxidation of a variety of substrates including acyl-CoAs, androgens and neurosteroids as well as bile acids(Shafqat N, Marschall HU, Filling C, et al. Biochemical Journal. 2003;376(Pt 1):49-60). […] The enzyme was produced by E.coli fermentation as His-tagged recombinant for the purpose of X-ray structure determination, and had been mass-spectrometry characterized. Inhibition of HADH2 activity was screened by utilizing beta-hydroxybutyryl coenzyme A as an electron donor and NAD+ as an electron acceptor/cofactor. An increase in the fluorescence intensity due to conversion of NAD+ to NADH was used to measure the enzyme activity.\nAssay Protocol: Buffer: 100 mM Tris-HCl pH 9.0, containing 0.01 % Tween-20. Reagents/Controls: Buffer in columns 3 and 4 as negative control (no enzyme). Substrate/cofactor solution: 1 mM NAD+ and 90 uM beta-hydroxybutyryl coenzyme A (Sigma-Aldrich, St. Louis, MO) final concentrations dispensed throughout the plate. Enzyme: 20 nM HADH2 final concentration in columns 1, 2, 5-48. Column 1 is neutral (100% activity). Column 2 contained titration of apomorphine (Sigma-Aldrich, A 4393, PubChem CID 2215, top concentration 500 uM, then 1:2 dilution in duplicate) Assay Steps: Three uL of enzyme were dispensed to 1536-well Greiner black solid bottom plates. Compounds and controls (23 nL) were transferred via Kalypsys PinTool. The plates were incubated for 15 min at room temperature, and then 1 uL of substrate/cofactor solution was added to start the reaction. The plates were immediately transferred to and read every 30 seconds for 4 min on ViewLux High-throughput CCD imager (Perkin-Elmer) using 360 nm excitation and 450 nm emission fluorescence protocol. The fluorescence intensity difference between the last and the first time points was used to compute reaction progress.", "values": [{"smiles": "CCOC(=O)c1c(N)n(Cc2ccccc2)c2nc3ccccc3nc12", "Potency": "15.8 µM (active)"}, {"smiles": "N[C@H](Cc1o[nH]c(=O)c1Cl)C(=O)O", "Potency": "inactive"}, {"smiles": "CS(=N)(=O)CC[C@H](N)P(=O)(O)O", "note": "(some centres undefined)", "activity change, negative = inhibition": "-1.1% [at 11.4 µM]"}, {"smiles": "CC(C)(Cc1c[nH]c2ccc(Cl)cc12)NCCOc1ccccc1OCC1CC1", "Potency": "inactive"}, {"smiles": "N#CCCCl", "Potency": "inactive"}, {"smiles": "CCCCN1C2CCC1CC(OC(c1ccc(F)cc1)c1ccc(F)cc1)C2", "note": "(centres undefined)", "Potency": "inactive"}, {"smiles": "Fc1ccc(C(OCCN2CCN(C/C=C\\c3ccccc3)CC2)c2ccc(F)cc2)cc1", "Potency": "inactive"}, {"smiles": "CCC(C)C(=O)O[C@@H]1C[C@@]2(C)C(c3ccoc3)OC(=O)CC23OC2(C)O[C@@]14[C@@]1(C)C(CC(=O)OC)C5(C)CC1(O)C(O)(C5OC(=O)C1(C)OC1C)C(OC(C)=O)[C@@]34O2", "note": "(some centres undefined)", "Potency": "inactive"}, {"smiles": "O=C(NCC(c1cccnc1)N1CCN(c2ccccc2)CC1)Oc1ccccc1", "note": "(centres undefined)", "Potency": "inactive"}, {"smiles": "CCN1C[C@]2(COC)C(O)C[C@H](OC)[C@@]34C5C[C@]6(O)C(OC)C(O)[C@](OC(C)=O)(C5C6OC(=O)c5ccccc5)C(C(OC)C23)C14", "note": "(some centres undefined)", "Potency": "inactive"}, {"smiles": "CC(=O)c1c(O)c(C)c(O)c(Cc2c(O)c3c(c(C(=O)/C=C\\c4ccccc4)c2O)OC(C)(C)C=C3)c1O", "Potency": "31.6 µM (active)"}, {"smiles": "O=C(c1cc(-c2ccncc2)nc2ccccc12)N1CCC2(CC1)OCCO2", "Potency": "inactive"}, {"smiles": "CC[C@@H]1CN2CC[C@@H]1C[C@H]2[C@H](O)c1ccnc2ccc(OC)cc12", "Potency": "25.1 µM (active)"}, {"smiles": "CCN(CC)CCOC(=O)c1cc2cc(COC)ccc2o1", "Potency": "25.1 µM (active)"}, {"smiles": "CCCCC#N", "Potency": "inactive"}, {"smiles": "N#Cc1c(Cl)c(Cl)c(Cl)c(C#N)c1Cl", "Potency": "inactive"}, {"smiles": "Cc1cccc(-n2c(C)nc3cc(C(=O)N4CCC5(CC4)OCCO5)ccc32)c1", "Potency": "inactive"}, {"smiles": "CCN1C[C@@]2(COC)CC[C@H](OC)[C@]34[C@@H]1[C@]1(OCO[C@@]15C[C@@H](OC)C1C[C@H]3[C@H]5[C@@H]1OC)[C@H](O)[C@@H]24", "Potency": "inactive"}, {"smiles": "NCC[Se][Se]CCN", "Potency": "0.794 µM (active)"}, {"smiles": "COC1CC(OC2CC[C@@]3(C=O)C4CC[C@]5(C)C(C6=CC(=O)OC6)CC[C@@]5(O)C4CC[C@]3(O)C2)OC(C)C1O", "note": "(some centres undefined)", "Potency": "inactive"}, {"smiles": "CC1=CC(=O)C2=C(C)C[C@H](O)[C@H]3[C@H](C)C(=O)O[C@@H]3C12", "note": "(some centres undefined)", "Potency": "inactive"}, {"smiles": "COc1cc(C[C@H](C)N)c(OC)cc1I", "Potency": "inactive"}, {"smiles": "c1csc(CN2CCCC3(CCNCC3)C2)n1", "Potency": "inactive"}, {"smiles": "Cc1ccc(S(=O)(=O)O[C@H]2CN3CCC2CC3)cc1", "activity change, negative = inhibition": "7.71% [at 11.4 µM]"}, {"smiles": "CC(=O)OC1C2CCC3C1(CC(O)[C@@]1(O)[C@@H](CC(O)C1(C)C)[C@]3(C)O)C[C@@]2(C)O", "note": "(some centres undefined)", "Potency": "inactive"}, {"smiles": "C[C@@]12CCC3C(CC[C@@H]4CC(O)CC[C@@]34C)C1CCC2O", "note": "(some centres undefined)", "Potency": "inactive"}, {"smiles": "NC(=O)c1ccc(OC[C@H](O)CN2CC=C(c3ccc(F)cc3)CC2)cc1", "Potency": "inactive"}, {"smiles": "Clc1ccccc1", "Potency": "inactive"}, {"smiles": "CC(C)(c1ccc(OC[C@@H]2CO2)cc1)c1ccc(OC[C@H]2CO2)cc1", "Potency": "inactive"}, {"smiles": "CC[C@@](O)(C(=O)O)c1cc2n(c(=O)c1CO)Cc1cc3ccccc3nc1-2", "Potency": "3.16 µM (active)"}, {"smiles": "O=C1C2(Cl)C3(Cl)C4(Cl)C(Cl)(Cl)C5(Cl)C3(Cl)C1(Cl)C5(Cl)C24Cl", "note": "(centres undefined)", "Potency": "inactive"}, {"smiles": "c1ccc(N2CC[C@@]3(CCCNC3)C2)nc1", "Potency": "31.6 µM (active)"}, {"smiles": "c1ccc(CN2CC[C@@]3(CCCNC3)C2)cc1", "Potency": "inactive"}, {"smiles": "C=CCSSCC=C", "Potency": "inactive"}, {"smiles": "CNC(C)[C@@H](O)c1ccccc1", "note": "(some centres undefined)", "Potency": "inactive"}, {"smiles": "CC(C)(C)C(O)(CCc1ccc(Cl)cc1)Cn1cncn1", "note": "(centres undefined)", "Potency": "inactive"}, {"smiles": "Cc1cccc2c3c(ccc12)C1=C(C(=O)C3=O)C(C)CO1", "note": "(centres undefined)", "Potency": "20 µM (active)"}, {"smiles": "CCNC[C@H](O)c1cccc(O)c1", "Potency": "inactive"}, {"smiles": "N[C@H](C(=O)O)c1cc(=O)[nH]o1", "Potency": "inactive"}, {"smiles": "CN1C2CC3CC1C(O3)C2O", "note": "(centres undefined)", "Potency": "inactive"}, {"smiles": "CN(C)C1C(=O)C(C(N)=O)=C(O)[C@@]2(O)C(=O)C3=C(O)c4c(O)cccc4[C@@](C)(O)C3C[C@@H]12", "note": "(some centres undefined)", "Potency": "inactive"}, {"smiles": "C[C@H]1CC[C@@]2(NC1)O[C@@H]1C[C@H]3[C@@H]4CC=C5C[C@@H](O)CC[C@]5(C)[C@@H]4CC[C@]3(C)[C@@H]1[C@@H]2C", "Potency": "inactive"}, {"smiles": "c1ccc(CCCCN2CCC(c3ccccc3)CC2)cc1", "Potency": "inactive"}, {"smiles": "CC(C)CC(C)Nc1ccc(Nc2ccccc2)cc1", "note": "(centres undefined)", "Potency": "inactive"}, {"smiles": "Cc1cccc([C@H](C)c2cnc[nH]2)c1C", "Potency": "inactive"}, {"smiles": "CN1[C@@H]2CC[C@H]1CC(NC(=O)c1nn(C)c3ccccc13)C2", "note": "(some centres undefined)", "Potency": "20 µM (active)"}, {"smiles": "COc1ccc(C2Oc3c(I)c(OC)cc(OC)c3CC2O)cc1OC", "note": "(centres undefined)", "Potency": "inactive"}, {"smiles": "O=C(c1cc2nc(-c3ccccc3)cc(-c3ccccc3)n2n1)N1CCC2(CC1)OCCO2", "Potency": "31.6 µM (active)"}, {"smiles": "C[C@@]12CC[C@H](O)C[C@@H]1CC[C@@H]1[C@@H]2CC[C@@]2(C)[C@@H](C3=CC(=O)OC3)[C@H](O)C[C@]12O", "activity change, negative = inhibition": "5.61% [at 11.4 µM]"}, {"smiles": "ClC(Cl)=C(Cl)C(Cl)=C(Cl)Cl", "Potency": "inactive"}, {"smiles": "COc1cc2c(cc1OC)[C@@H]1C(=O)c3ccc(O)c(CC=C(C)C)c3OC1CO2", "note": "(some centres undefined)", "Potency": "inactive"}, {"smiles": "CCOC(=O)c1c(-c2ccccc2)oc2ccc(OC(=O)N(C)C)cc12", "Potency": "31.6 µM (active)"}, {"smiles": "CC(C)(C)[C@]1(O)C[C@@H]2OC(=O)C[C@@]23C(=O)O[C@@H]2OC(=O)[C@H](O)[C@]213", "Potency": "inactive"}, {"smiles": "C[C@H](CCC(=O)O)[C@H]1CC[C@@H]2[C@H]3CC[C@H]4C[C@H](O)CC[C@@]4(C)[C@@H]3CC[C@@]21C", "activity change, negative = inhibition": "-3.04% [at 11.4 µM]"}]}]}
